{"source": "PubChem BioAssay (NCATS)", "key": {"[1]": {"target": "Aldehyde dehydrogenase, mitochondrial (Homo sapiens) (UniProt P05091)", "test": "qHTS for Inhibitors of the Aldehyde Dehydrogenase Family (ALDH2) Primary screen (AID 2061308); further: nearly all actives have a fitted effect of over 55% in size"}, "[2]": {"target": "Retinaldehyde dehydrogenase 3 (Homo sapiens) (UniProt P47895)", "test": "qHTS for Inhibitors of the Aldehyde Dehydrogenase Family (ALDH1A3) Confirmatory screens (AID 2061311); further: nearly all actives have a fitted effect of over 60% in size; further: potency means the concentration at half of the fitted maximal effect"}, "[3]": {"target": "Retinal dehydrogenase 2 (Homo sapiens) (UniProt O94788)", "test": "qHTS for Inhibitors of the Aldehyde Dehydrogenase Family (ALDH1A2) Confirmation screens (AID 2061314); further: nearly all actives have a fitted effect of over 65% in size; further: potency means the concentration at half of the fitted maximal effect"}, "[4]": {"target": "Retinaldehyde dehydrogenase 3 (Homo sapiens) (UniProt P47895)", "test": "qHTS for Inhibitors of the Aldehyde Dehydrogenase Family (ALDH1A3) Primary screen (AID 2061315)"}, "[5]": {"target": "Aldehyde dehydrogenase 1A1 (Homo sapiens) (UniProt P00352)", "test": "qHTS for Inhibitors of the Aldehyde Dehydrogenase Family (ALDH1A1) Confirmatory screens (AID 2061316); further: nearly all actives have a fitted effect of over 65% in size; further: potency means the concentration at half of the fitted maximal effect"}}, "note": "Inconclusive results are not listed. A call without a number means that no potency is given here. Unmarked numbers belong to inactive results. Active and inactive are the calls of the source. The call rests on the fitted dose curve; in most records, active means well fitted curve in the direction sought with a large enough effect; inconclusive means small, poorly fitted or top-dose-only effect, or another doubt; inactive means no such curve, though single readings can be large; an effect the other way counts as inactive or inconclusive."}
{"smiles": "Oc1cccc2cc(NCc3ccccc3F)cnc12", "values": [{"measurement": "Potency", "setting": "[1]", "result": "inactive"}, {"measurement": "Potency", "setting": "[2]", "result": "7.12 µM (active)"}, {"measurement": "Potency", "setting": "[3]", "result": "15.9 µM (active)"}, {"measurement": "Potency", "setting": "[4]", "result": "inactive"}]}
{"smiles": "Cc1ccc(-c2ccc(=O)n(CC(=O)NCCCc3ccco3)n2)cc1", "values": [{"measurement": "Potency", "setting": "[1]", "result": "inactive"}]}
{"smiles": "O=C1c2ccccc2C(=O)c2cc(S(=O)(=O)Nc3cccc4cccnc34)ccc21", "values": [{"measurement": "Potency", "setting": "[1]", "result": "inactive"}, {"measurement": "Potency", "setting": "[2]", "result": "15.9 µM (active)"}]}
{"smiles": "CN(C)c1cnc2c(O)ccc(C(=O)O)c2c1", "values": [{"measurement": "Potency", "setting": "[1]", "result": "inactive"}, {"measurement": "Potency", "setting": "[2]", "result": "8.96 µM (active)"}, {"measurement": "Potency", "setting": "[3]", "result": "5.04 µM (active)"}, {"measurement": "Potency", "setting": "[4]", "result": "inactive"}]}
{"smiles": "Cc1ccc(NS(=O)(=O)c2cc3c(cc2N2CCC2)NC(=O)CC3)cc1C", "values": [{"measurement": "Potency", "setting": "[1]", "result": "inactive"}, {"measurement": "Potency", "setting": "[2]", "result": "inactive"}, {"measurement": "Potency", "setting": "[3]", "result": "22.5 µM (active)"}, {"measurement": "Potency", "setting": "[4]", "result": "inactive"}, {"measurement": "Potency", "setting": "[5]", "result": "11.3 µM (active)"}]}
{"smiles": "CC(=O)N1CCN(c2ccc(NCc3cccc(C)c3)cc2)CC1", "values": [{"measurement": "Potency", "setting": "[1]", "result": "inactive"}, {"measurement": "Potency", "setting": "[2]", "result": "20.1 µM (active)"}, {"measurement": "Potency", "setting": "[3]", "result": "12.7 µM (active)"}, {"measurement": "Potency", "setting": "[5]", "result": "12.7 µM (active)"}]}
{"smiles": "N[C@@H]1CCN(c2cnc3c(O)ccc(C(=O)O)c3c2)C1", "values": [{"measurement": "Potency", "setting": "[1]", "result": "inactive"}, {"measurement": "Potency", "setting": "[2]", "result": "12.7 µM (active)"}, {"measurement": "Potency", "setting": "[3]", "result": "25.2 µM (active)"}, {"measurement": "Potency", "setting": "[4]", "result": "inactive"}, {"measurement": "Potency", "setting": "[5]", "result": "inactive"}]}
{"smiles": "CNS(=O)(=O)c1ccc(Cc2c(-c3cccc(-c4ccccc4)c3)[nH]n(-c3nc(C(=O)O)cs3)c2=O)cc1", "values": [{"measurement": "Potency", "setting": "[1]", "result": "inactive"}, {"measurement": "Potency", "setting": "[2]", "result": "4 µM (active)"}, {"measurement": "Potency", "setting": "[4]", "result": "inactive"}]}
{"smiles": "Cc1noc(C)c1S(=O)(=O)Nc1cnccc1C(=O)Nc1nc(-c2ccccc2)cs1", "values": [{"measurement": "Potency", "setting": "[1]", "result": "inactive"}, {"measurement": "Potency", "setting": "[2]", "result": "inactive"}, {"measurement": "Potency", "setting": "[4]", "result": "inactive"}]}
{"smiles": "Nc1cccc(CNc2ccc(S(=O)(=O)Nc3nccs3)cc2)c1O", "values": [{"measurement": "activity change, negative = inhibition", "setting": "[1]", "result": "2.56% [at 11.2 µM]"}, {"measurement": "Potency", "setting": "[2]", "result": "10.1 µM (active)"}, {"measurement": "Potency", "setting": "[3]", "result": "inactive"}, {"measurement": "activity change, negative = inhibition", "setting": "[4]", "result": "-14.8% [at 11.2 µM]"}, {"measurement": "Potency", "setting": "[5]", "result": "11.3 µM (active)"}]}
{"smiles": "N#CN1CCC(NS(=O)(=O)c2ccc(C(F)(F)F)cc2)CC1", "values": [{"measurement": "Potency", "setting": "[1]", "result": "inactive"}, {"measurement": "Potency", "setting": "[2]", "result": "inactive"}, {"measurement": "Potency", "setting": "[3]", "result": "12.7 µM (active)"}, {"measurement": "Potency", "setting": "[4]", "result": "inactive"}, {"measurement": "Potency", "setting": "[5]", "result": "inactive"}]}
